# Assay results from PubChem BioAssay (Tox21).
# Where “and” joins values, the source holds several entries; their conditions need not be identical. Equal entries are not always repeated. Inconclusive results are not listed. Entries that show only a call come without a potency. Where a structure was tested more than once in an assay, its records may differ in their call. Calls of active or inactive are those of the source. Unless noted, the call rests on the fitted dose curve; in most records, active means well fitted curve in the direction sought with a large enough effect in the repeat runs; inconclusive means weak or mixed curves; inactive means no such curve, though single readings can be large; an effect the other way counts as inactive or inconclusive.
# Tests used:
# [1] = qHTS assay to identify small molecule agonists of H2AX - cell viability counter screen (AID 1224847; calls by dose curve; further: nearly all actives have a fitted effect of over 30% in size; further: potency means the concentration at half of the fitted maximal effect)
# Summary of the method: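 Read-out: CellTiter-Glo luminescence, 30 min RT. Cells: wild-type CHO-K1, 1000/well, 10% FBS, plated overnight at 37C. Treatment: 15 concentrations, 3 hr, 37C, 0.76% DMSO.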
# [2] = qHTS RealTime-Glo MT Cell Viability Assay in HepG2 cells - 24 hour (AID 1224867); further: nearly all actives have a fitted effect of over 50% in size; further: potency means the concentration at half of the fitted maximal effect
# Summary of the method: (§1)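 HepG2 cells were seeded at 600 cells/well together with NanoLuc luciferase and a cell-permeant prosubstrate, preincubated 5 h at 37 C/5% CO2, then pin-dosed with compounds in DMSO. Nonlytic luminescence from viable cells was read at each time point.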
# [3] = qHTS RealTime-Glo MT Cell Viability Assay in HEK293 cells - 32 hour (AID 1224868); further: nearly all actives have a fitted effect of over 50% in size; further: potency means the concentration at half of the fitted maximal effect
# Summary of the method: (§2)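 HEK293 cells were seeded at 600 cells/well together with NanoLuc luciferase and cell-permeant prosubstrate, preincubated 5 h at 37 C/5% CO2, then given compound in DMSO by pintool. Luminescence from viable-cell prosubstrate reduction was read repeatedly over 40 h.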
# [4] = qHTS RealTime-Glo MT Cell Viability Assay in HepG2 cells - 40 hour (AID 1224870); further: nearly all actives have a fitted effect of over 50% in size; further: potency means the concentration at half of the fitted maximal effect
# Summary of the method: (§3)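 Real-time viability: cells seeded at 600 per well together with NanoLuc and cell-permeant prosubstrate, compounds added after 5 h incubation. Luminescence tracked at 0, 8, 16, 24, 32 and 40 h of exposure.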
# [5] = qHTS RealTime-Glo MT Cell Viability Assay in HEK293 cells - 16 hour (AID 1224872); further: nearly all actives have a fitted effect of over 50% in size; further: potency means the concentration at half of the fitted maximal effect
# Summary of the method: as §2
# [6] = qHTS RealTime-Glo MT Cell Viability Assay in HepG2 cells - 8 hour (AID 1224873); further: nearly all actives have a fitted effect of over 55% in size; further: potency means the concentration at half of the fitted maximal effect
# Summary of the method: as §3
# [7] = A CellTox Green Cytotoxicity Assay to monitor cytotoxicity in HepG2 cells - 16 hour (AID 1224876); further: nearly all actives have a fitted effect of over 45% in size; further: potency means the concentration at half of the fitted maximal effect
# Summary of the method: (§4)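 Cytotoxicity was tracked as dead-cell DNA fluorescence in HepG2 cells treated with test compounds at 37 C; each time-point value comes from one kinetic series spanning 0, 8, 16, 24, 32 and 40 h.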
# [8] = qHTS RealTime-Glo MT Cell Viability Assay in HepG2 cells - 32 hour (AID 1224877); further: nearly all actives have a fitted effect of over 55% in size; further: potency means the concentration at half of the fitted maximal effect
# Summary of the method: as §1
# [9] = A CellTox Green Cytotoxicity Assay to monitor cytotoxicity in HepG2 cells - 24 hour (AID 1224878); further: nearly all actives have a fitted effect of over 45% in size; further: potency means the concentration at half of the fitted maximal effect
# Summary of the method: as §4
# [10] = qHTS RealTime-Glo MT Cell Viability Assay in HEK293 cells - 0 hour (AID 1224880); further: top concentration of the series differs between compounds; nearly all actives have a fitted effect of over 45% in size
# Summary of the method: (§5)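 Kinetic, non-lysing viability readout. Seed HEK293 (600/well) with reagent, incubate 5 h at 37 C/5% CO2, pin 23 nL compound in DMSO, incubate at 37 C, read luminescence at 0, 8, 16, 24, 32, 40 h.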
# [11] = A CellTox Green Cytotoxicity Assay to monitor cytotoxicity in HEK293 cells - 0 hour (AID 1224869); further: nearly all actives have a fitted effect of over 50% in size
# Summary of the method: (§6)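 Real-time, in one plate: 600 HEK293 cells/well with dead-cell DNA dye, pinned compound after 5 h, 37 C incubation over 40 h; viable cells give no appreciable fluorescence.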
# [12] = A CellTox Green Cytotoxicity Assay to monitor cytotoxicity in HEK293 cells - 40 hour (AID 1224871); further: nearly all actives have a fitted effect of over 45% in size; further: potency means the concentration at half of the fitted maximal effect
# Summary of the method: as §6
# [13] = qHTS RealTime-Glo MT Cell Viability Assay in HEK293 cells - 40 hour (AID 1224874); details: RealTime-Glo luminescence; max response: stronger effect = lower value; further: nearly all actives have a fitted effect of over 50% in size; further: potency means the concentration at half of the fitted maximal effect
# Summary of the method: as §5
# [14] = A CellTox Green Cytotoxicity Assay to monitor cytotoxicity in HEK293 cells - 24 hour (AID 1224875); further: nearly all actives have a fitted effect of over 45% in size; further: potency means the concentration at half of the fitted maximal effect
# Summary of the method: as §6
# [15] = A CellTox Green Cytotoxicity Assay to monitor cytotoxicity in HepG2 cells - 40 hour (AID 1224879); further: nearly all actives have a fitted effect of over 40% in size; further: potency means the concentration at half of the fitted maximal effect
# Summary of the method: as §4
# [16] = A CellTox Green Cytotoxicity Assay to monitor cytotoxicity in HEK293 cells - 32 hour (AID 1224881); further: nearly all actives have a fitted effect of over 40% in size; further: potency means the concentration at half of the fitted maximal effect
# Summary of the method: as §6
# [17] = qHTS assay to identify small molecule antagonists of the estrogen related receptor (ERR) signaling pathway from Tox21 library (AID 1224848); further: nearly all actives have a fitted effect of over 50% in size; further: potency means the concentration at half of the fitted maximal effect
# Summary of the method: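 ERR cell line, 2,000 cells/well. 6 h settle, then compound (DMSO) added; 18 h at 37 C; ONE-Glo luminescence after 30 min RT.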
# [18] = qHTS assay to identify small molecule agonists of the estrogen related receptor (ERR) signaling pathway from Tox21 library (AID 1224849; calls by dose curve; further: nearly all actives have a fitted effect of over 15% in size); details: ERR reporter cell line, ONE-Glo luciferase, 18 h; at 92.4 µM (top of the series) unless noted
# Summary of the method: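 Luciferase activity in ERR pathway reporter cells served as the agonist readout; exposure lasted 18 h at 37 C, with ONE-Glo detection after 30 min at room temperature.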
SMILES,Potency [1],Potency [2],Potency [3],Potency [4],Potency [5],Potency [6],Potency [7],Potency [8],Potency [9],Potency [10],Potency [11],Potency [12],Potency [13],Potency [14],Potency [15],Potency [16],Potency [17],"activity change, positive = activation [18]",max response [13]
O=[N+]([O-])c1ccc2ccc3cccc4ccc1c2c34,inactive,inactive,inactive,inactive,inactive,inactive,inactive,inactive,inactive,inactive,–,–,–,–,–,–,–,–,–
BrC(Br)C(Br)(Br)Br,–,inactive,43.9 µM (active),inactive,43.9 µM (active),inactive,inactive,inactive,–,inactive,inactive,55.3 µM (active),–,–,–,–,–,–,–
O=c1[nH]c2ccccc2n1CCCN1CCC(n2c(=O)[nH]c3cc(Cl)ccc32)CC1,–,inactive,10.7 µM (active),–,9.52 µM (active),inactive,inactive,inactive,21.3 µM (active),inactive,inactive,inactive,10.7 µM (active),inactive,23.9 µM (active),inactive,–,–,–
CCC(C)c1cc([N+](=O)[O-])cc([N+](=O)[O-])c1OC(=O)C=C(C)C (centres undefined),56.6 µM (active),49 µM (active),21.9 µM (active),49 µM (active),49 µM (active),–,inactive,49 µM (active),inactive,inactive,inactive,inactive,21.9 µM (active),inactive,–,inactive,–,–,–
Nc1ccccc1C(=O)OC/C=C/c1ccccc1,101 µM (active),inactive,24.6 µM (active),inactive,24.6 µM (active),inactive,inactive,–,inactive,inactive,–,inactive,24.6 µM (active),inactive,inactive,inactive,–,–,–
O=[N+]([O-])O.O=[N+]([O-])O.[Cd],–,–,49 µM (active),inactive,–,inactive,inactive,–,49 µM (active),inactive,inactive,6.92 µM (active),24.5 µM (active),–,43.6 µM (active),38.9 µM (active),–,–,–
CC1(C)CC/C(=C/c2ccc(Cl)cc2)C1(O)Cn1cncn1 (centres undefined),–,inactive,–,inactive,–,inactive,inactive,inactive,–,inactive,inactive,–,–,inactive,–,–,–,–,–
CC1(C)C(/C=C(\Cl)C(F)(F)F)C1C(=O)OC(C#N)c1cccc(Oc2ccccc2)c1 (centres undefined),inactive,inactive,–,inactive,–,inactive,inactive,inactive,–,inactive,–,inactive,–,inactive,inactive,inactive,–,–,–
Oc1c(Br)c(Br)c(Br)c(Br)c1Br,80.5 µM (active),inactive,–,inactive,–,inactive,inactive,inactive,inactive,inactive,inactive,–,–,inactive,inactive,inactive,–,–,–
COc1cccc(C(=O)CCN[C@@H](C)[C@H](O)c2ccccc2)c1,–,–,–,23.9 µM (active),–,inactive,inactive,23.9 µM (active),–,inactive,inactive,–,–,–,–,–,inactive,2.02% [at 42.5 µM] (inactive),–
ClC(Cl)=C(c1ccc(Cl)cc1)c1ccc(Cl)cc1,–,inactive,–,inactive,56.3 µM (active),inactive,inactive,inactive,inactive,inactive,inactive,43.6 µM (active),–,inactive,inactive,–,inactive,-26.1% (inactive) and 7.66% (inactive),–
CCN(CC)C(=S)[S-].CCN(CC)C(=S)[S-].[Zn+2],50 µM (active),13.7 µM (active),4.86 µM (active),–,5.45 µM (active),–,–,–,12.2 µM (active),inactive,inactive,5.45 µM (active),2.73 µM (active),15.4 µM (active),10.9 µM (active),15.4 µM (active),–,–,–
O=C(O)c1cc[c]([Hg][Cl])cc1,–,24.5 µM (active),–,24.5 µM (active),–,34.7 µM (active),38.9 µM (active),–,27.5 µM (active),inactive,inactive,17.4 µM (active),15.5 µM (active),24.5 µM (active),19.5 µM (active),21.9 µM (active),–,–,–
[Cd+2].[Cl-].[Cl-],–,–,–,inactive,–,inactive,55.4 µM (active) and inactive,–,22.1 µM (active) and 38.9 µM (active),inactive,inactive,24.8 µM (active) and 7.76 µM (active),–,inactive,19.7 µM (active) and 24.5 µM (active),44 µM (active) and 15.5 µM (active),–,–,–
S=C(SSC(=S)N1CCCCC1)N1CCCCC1,–,–,15.1 µM (active),0.213 µM (active),16.9 µM (active),26.8 µM (active),–,0.213 µM (active),–,inactive,inactive,–,–,inactive,0.169 µM (active),0.107 µM (active),0.473 µM (active),-70.7% [at 42.5 µM] (inactive),–
Oc1ccc(C(=C(Cl)Cl)c2ccc(O)cc2)cc1,–,inactive,43.6 µM (active),inactive,43.6 µM (active),inactive,inactive,inactive,inactive,inactive,inactive,inactive,43.6 µM (active),inactive,inactive,inactive,34.3 µM (active),-44.3% (inactive),–
C=CC(=O)OCC(COC(=O)C=C)(COC(=O)C=C)COC(=O)C=C,–,6.16 µM (active),3.89 µM (active),5.49 µM (active),3.89 µM (active),3.09 µM (active),inactive,5.49 µM (active),49 µM (active),inactive,inactive,19.5 µM (active),3.89 µM (active),–,21.9 µM (active),27.5 µM (active),13.7 µM (active),-79.4% (inactive),–
O=[N+]([O-])c1cc(C(F)(F)F)c(Cl)c([N+](=O)[O-])c1Cl,–,21.9 µM (active),5.49 µM (active),–,6.92 µM (active),43.6 µM (active),49 µM (active),21.9 µM (active),–,inactive,–,–,4.9 µM (active),7.76 µM (active),19.5 µM (active),7.76 µM (active),27.3 µM (active),-73.4% (inactive),–
Clc1ccc(CCC(Cn2ccnc2)Sc2c(Cl)cccc2Cl)cc1 (centres undefined),–,–,9.52 µM (active),inactive,–,–,–,–,–,inactive,inactive,inactive,8.49 µM (active),inactive,10.7 µM (active),inactive,18.8 µM (active),-61.6% [at 42.5 µM] (inactive),–
C[C@]12CC[C@H]3[C@@H](CCC4=CC(=O)CC[C@@]43C)[C@@H]1CC[C@@H]2O,inactive,inactive,48.6 µM (active),inactive,–,inactive,inactive,inactive,inactive,inactive,inactive,–,–,inactive,–,–,–,–,–
CCOCn1c(-c2ccc(Cl)cc2)c(C#N)c(Br)c1C(F)(F)F,2.53 µM (active),–,4.36 µM (active),–,6.16 µM (active),–,inactive,–,17.4 µM (active),inactive,–,24.5 µM (active),4.36 µM (active),inactive,12.3 µM (active),–,–,–,–
CN(C)CCc1c[nH]c2ccc(O)cc12,inactive,inactive,inactive,inactive,inactive,inactive,inactive,inactive,inactive,inactive,inactive,–,–,inactive,–,inactive,–,–,2.26% (inactive)
CC(=O)O[C@H]1CC[C@@]2(C)C(=CC[C@@H]3[C@@H]2CC[C@]2(C)C(=O)CC[C@@H]32)C1,101 µM (active),inactive,49 µM (active),inactive,49 µM (active),inactive,inactive,inactive,inactive,–,inactive,–,54.9 µM (active),–,inactive,–,–,–,–
CN(C)CCc1c[nH]c2cccc(O)c12,inactive,inactive,inactive,–,inactive,inactive,inactive,inactive,inactive,inactive,–,inactive,–,inactive,–,inactive,–,–,-1.01% (inactive)
